Compounds without any hit were thinned out: in the full panel of roughly 83,000, 20% have a hit.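 Single-concentration screen, 48 h exposure, 96-well plates. Endpoint: percent growth. Below 10 = active.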 The source made the active and inactive calls.

In the assay the test system is HL-60(TB) leukemia. In words: NCI-60 one-dose screen, 48 h (100 = growth as untreated, 0 = no growth, -100 = all killed). The note with it: 10 µM unless noted.
On to `CC(C)(C)N1CCC1C(N)=O` (stereo not drawn), for which the growth was 92.4% (inactive). On to `Cc1c(F)cccc1NC(=O)c1sc2nc3c(cc2c1N)CCCCC3`, for which the growth is 6.49% (active). Take `O=C(O)CC1CCCCC1c1ccccc1` (stereo not drawn): the growth is 99.9% (inactive). Regarding `COc1ccc(Nc2nn3c(SCC(=O)c4ccc(C)cc4)nnc3s2)cc1`, the growth was 86% (inactive).

Turning to `CC(NC(=O)C(C)Oc1ccc(Cl)cc1Cl)C(=O)O` (stereo not drawn), the growth is 105% (inactive). `N/C(=N\O)c1ccncc1`: the growth was 102% (inactive). On to `CNC(=O)c1cc(Oc2ccc(NC(=O)Nc3ccc(Cl)c(SC)c3)c(F)c2)ccn1`, for which the growth was 45.5% (inactive).

On to `CC(=O)Nc1ccc(S(=O)(=O)NC2CCCCC2)cc1`, for which the growth is 96% (inactive). The result for `N#Cc1c(-c2ccc(Cl)cc2)nc(NCCO)[nH]c1=O` reads 102% (inactive); that for `COc1cc2c3c(cccc3c1)C(=O)N(CCN1CCCC1)C2=O`, 26% (inactive); that for `CSc1nc(NCCN2CCOCC2)c(C#N)c(-c2cccc([N+](=O)[O-])c2)n1`, 100% (inactive). `COC(=O)/C(=C\c1ccc(OC)cc1)C(=O)N1c2ccccc2Sc2ccccc21`: the growth was 16.5% (inactive). The same measure for `Clc1ccc2nc3nc4ccc[nH]c4cc3c2c1`: 88.2% (inactive); for `O=C1NC(=O)/C(=C\c2ccncc2)N1`: 119% (inactive). Consider `CCc1nn(Cc2ccccc2)c2nc(C)c(CCc3ccccc3)c(Cl)c12`, for which the growth is 82.7% (inactive). On to `CCCCCN(CCCCC)CCCCCCCCN1CCCc2ccccc21`, for which the growth is -14.2% (active). The same measure for `Cc1cc(=O)n2n1-c1ccc(Cl)cc1NC(=O)C2`: 101% (inactive); for `CCCNNC(=O)c1ccc(CNC(=O)/C=C/c2ccccc2)cc1`: 33.4% [2.5 µM] (inactive).

Source of the values: PubChem BioAssay (NCI).
